We go through 37 molecules from PubChem BioAssay (EPA / NIEHS).

Broadly, the AC50 is the concentration giving half of the maximal activity seen.

Molecules are shown by their SMILES. Activity calls are given as the source filed them. Rule for the calls: active = hit-call score of the fitted dose curve at least 0.9, where 1 is the maximum; inactive = score below 0.9.

The nature of the first assay: ATG_EGR_CIS: Attagene CIS-FACTORIAL HepG2 Assay for human Early Growth Response 1 (EGR1) (AID 2282938). The conditions noted are these: HepG2 Attagene CIS-FACTORIAL EGR reporter mRNA; actives raise or lower the signal. The method, boiled down:
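Fluorescent capillary-electrophoresis signal of reporter cDNA fragments serves as read-out. HepG2 cells bear transiently transfected cis-promoter reporter units and are exposed 24 h; gain- or loss-of-signal is fitted against DMSO.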
Turning to `CCCCCCC=O`, the molecule was classed as inactive.
On the same count and under the same terms, as for `CCCCCCOc1ccc(N)cc1`, the entry is “inactive”.
On the same count and under the same terms, as for `C=CC(C)(CCC=C(C)C)OC(=O)C=Cc1ccccc1` (centres undefined), the entry is “inactive”.
With `CCCCCC(=O)OCC`, the outcome was inactive.
Still for that read-out and setting: the value for `CCC(C)N` (centres undefined) was “inactive”.
Consider `COc1ccc(C(=O)/C(Br)=C\C(=O)O)cc1`, for which the AC50 is 68 µM (active).
Regarding `CCN1CN(CC)CN(CC)C1`, the result was inactive.
Same read-out and setting: as for `Cc1ccc(S(=O)(=O)N=C=O)cc1`, the entry is “inactive”; as for `C=C(C)C1CC=C(C)CC1` (centres undefined), “inactive”.
As to `c1ccc2sc(SSN3CCOCC3)nc2c1`, the AC50 is 100 µM (active).
With `CC(=O)OCCc1ccccc1`, the result was inactive.
Still for that read-out and setting: as for `CC(=O)OC/C=C(/C)CCC=C(C)C`, the entry is “inactive”; as for `CCCCCC1=CCCC1=O`, “inactive”.
For the molecule `CC(C)(CO)COC(=O)C(C)(C)CO`, the outcome was inactive.
With `CCCCCCCCCCCC(C)=O`, the call was inactive.
Still for that read-out and setting: the value for `O=C1CCCCCCCCCCC1` was “inactive”; that for `Nc1nc(N)nc(-c2ccccc2)n1` was “inactive”.

Another assay can be described thus: ATG_M_19_CIS: Attagene CIS-FACTORIAL HepG2 Assay for M19 Transcription Factor (Internal Marker) (AID 2282939). The conditions noted are these: HepG2 Attagene CIS-FACTORIAL M19 internal marker reporter; actives raise or lower the signal. The method, boiled down: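 In this multiplexed cell assay, transiently transfected HepG2 reporter units report endogenous transcription-factor activity; after 24 hours of treatment, labelled reporter cDNA fragments are quantified by capillary electrophoresis and fitted bidirectionally against DMSO.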
With `CC(Cl)COP(=O)(OCC(C)Cl)OCC(C)Cl` (centres undefined), the result was inactive.
The same measure, in the same setting: as for `CCCCCCC=O`, the entry is “inactive”; as for `CCCCCCOc1ccc(N)cc1`, “inactive”.
On the same count and under the same terms, as for `C=CC(C)(CCC=C(C)C)OC(=O)C=Cc1ccccc1` (centres undefined), the entry is “inactive”.
Take `CCCCCCCCCCCCCC(=O)OC(C)C`: the outcome was inactive.
The same measure, in the same setting: as for `CCCCCC(=O)OCC`, the entry is “inactive”; as for `CCCCCCCOC(=O)c1ccc(O)cc1`, “inactive”.
The same measure, in the same setting: the value for `Cc1ccccc1CCO` was “inactive”.
On the same count and under the same terms, as for `CCC(C)N` (centres undefined), the entry is “inactive”; as for `COC(OC)(C(=O)c1ccccc1)c1ccccc1`, “inactive”; as for `[Cl][Eu]([Cl])[Cl]`, “inactive”.
Take `Nc1ncnc2nc[nH]c12`: the molecule was called inactive.
Same read-out and setting: as for `COc1ccc(C(=O)/C(Br)=C\C(=O)O)cc1`, the entry is “inactive”; as for `CCN1CN(CC)CN(CC)C1`, “inactive”.
For the molecule `CCOC(=O)c1ccc(C)cc1`, the molecule was called inactive.
As for `Cc1ccc(S(=O)(=O)N=C=O)cc1`, the call was inactive.
Still for that read-out and setting: the value for `C=C(C)C1CC=C(C)CC1` (centres undefined) was “inactive”.
On to `Cc1ccc2c(c1)CCCN2`, for which the molecule was called inactive.
Still for that read-out and setting: the value for `COc1cc(C)ccc1O` was “inactive”.
Still for that read-out and setting: as for `C=CC(=O)OCCCCCCOC(=O)C=C`, the entry is “inactive”; as for `c1ccc2sc(SSN3CCOCC3)nc2c1`, “inactive”.
On the same count and under the same terms, the value for `CCCCOCCOCCOC(C)=O` was “inactive”.
With `CC(=O)OCCc1ccccc1`, the molecule was called inactive.
As for `CC(C)CC(=O)OCc1ccccc1`, the outcome was inactive.
On the same count and under the same terms, as for `CC(=O)OC/C=C(/C)CCC=C(C)C`, the entry is “inactive”.
Same read-out and setting: as for `CCCCCC1=CCCC1=O`, the entry is “inactive”; as for `CCC(C)(O)CCCC(C)C` (centres undefined), “inactive”; as for `COc1ccc(C(=O)c2ccccc2)c(O)c1`, “inactive”.
Same read-out and setting: the value for `CC(C)(CO)COC(=O)C(C)(C)CO` was “inactive”; that for `Cc1c[nH]c(=O)[nH]c1=O` was “inactive”; that for `CCOB(OCC)OCC` was “inactive”.
For `CC(=O)CCC1=C(C)CCCC1(C)C`, the molecule was called inactive.
Take `CCCCCCCCCCCC(C)=O`: the call was inactive.
Regarding `O=C1CCCCCCCCCCC1`, the molecule was classed as inactive.
As to `Nc1nc(N)nc(-c2ccccc2)n1`, the outcome was inactive.
Same read-out and setting: as for `CCOC(=O)C1=NOC(c2ccccc2)(c2ccccc2)C1`, the entry is “inactive”; as for `Cc1c(O)cccc1O`, “inactive”.
